The record followed here is PubChem BioAssay AID624351 (Southern Research Specialized Biocontainment Screening …, 2012).

SMILES strings stand for the structures. Out of some 2,400 compounds screened, about 1,400 (58%) were called active.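 The calls were made as follows: active = inhibition of 30% or more at any tested dose; inconclusive = primary hits over the limit that were never retested; inactive = the rest.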 The set was probably picked from earlier hits. The list shows a part of the results.

This experiment in a line: ADP Hunter readout inhibition without MgcRacGAP – biochemical, coupled enzyme counter-screen, artefact control for MgcRacGAP inhibitor project, dose response (AID 624351).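 Also: signal is the ADP detection kit reading of free GDP without any GAP enzyme.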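 As to inhibition: 0% = median positive control wells and 100% = median negative control wells.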 To be noted: fluorescence, no MgcRacGAP; series mostly up to 80 µM; inhibition: at the top concentration. In general terms: A counterscreen serves to expose hits that act by an unwanted route or on another target.
For the molecule `CC1CCC/C(=C\Nc2ccc(O)cc2)C1=O` (centres undefined), the IC50 was 31.8 µM (active).
`COc1ccc(/C=N/Nc2cc(C)nc3c(C)cccc23)cc1`: the “inhibition” value is 9.08% (inactive).
For the molecule `O=C(O)c1cc(O)c2c(c1)[C@@H]([C@H]1c3cc(C(=O)O)cc(O)c3C(=O)c3c(O[C@@H]4O[C@H](CO)[C@@H](O)[C@H](O)[C@H]4O)cccc31)c1cccc(OC3O[C@H](CO)[C@@H](O)[C@H](O)[C@H]3O)c1C2=O` (some centres undefined), the “inhibition” value is -39.8% (inactive).
As for `Cc1cc(C)c(OCCCCN2CCC(C)CC2)c(Br)c1`, the “inhibition” value was 12.7% (inactive).
As to `CCOC(=O)C1CCCN(C(=S)Nc2ccc(Nc3ccccc3)cc2)C1` (centres undefined), the IC50 was 55.1 µM (active).
Still for that read-out and setting: the figure for `Oc1ccc(/C=N/Nc2cc(N3CCOCC3)nc(N3CCOCC3)n2)cc1O` is 75.5 µM (active); for `COc1cc(/C=C2/SC(=Nc3ccc(O)cc3)NC2=O)ccc1O` it is 27.2 µM (active).
Take `Cc1ccc(OCCCCNC(C)(C)C)c([N+](=O)[O-])c1`: the “inhibition” value was 20.2% (inactive).
Consider `O=C(CN1CCN(c2ccccn2)CC1)Nc1ccc(F)cc1`, for which the “inhibition” value is 25.8% (inactive).
For the molecule `CCN1/C(=C/c2ccc3cc(C)ccc3[n+]2CC)Sc2ccccc21`, the “inhibition” value was 9.82% (inactive).
On to `Cc1cc(-c2ccccc2)nc(N/N=C/c2ccc(O)cc2)n1`, for which the IC50 is 31.6 µM (active).
`O=C(O)C1Nc2c(O)cc(Cl)c([N+](=O)[O-])c2C2C=CCC12` (centres undefined): the “inhibition” value is -30.6% (inactive).
As to `COc1ccc(C(=O)N2CCN(CCCc3ccccc3)CC2)cc1OC`, the “inhibition” value was 18.2% (inactive).
`CCN(Cc1ccncc1)Cc1ccc(OC)c(OC)c1`: the “inhibition” value is 3.65% (inactive).
The same measure, in the same setting: under `COc1cc(C(=S)NCc2ccccc2)cc(Br)c1O` stands 17.8% (inactive); under `C=CCN(CC=C)C(=O)C1CCN(Cc2ccc(OCc3ccccc3)cc2)CC1`, 13.8% (inactive); under `C=CCNC(=O)CN1CCN(C(c2ccccc2)c2ccccc2)CC1`, 12.3% (inactive).
Consider `C=CCN1C(=O)CSC1=Nc1ccc(O)cc1`, for which the IC50 is 28.9 µM (active).
As to `CC1(C)CC[C@]2(C(=O)n3ccnc3)CC[C@]3(C)[C@H](C(=O)C=C4[C@@]5(C)C=C(C#N)C(=O)C(C)(C)[C@@H]5CC[C@]43C)[C@@H]2C1`, the “inhibition” value is 10.8% (inactive).
Consider `C#CCOCCOCCOCCNc1nc(N2CCN(C(=O)[C@H](CCCCN)n3cc(CN)nn3)CC2)nc(N2CCN(C(=O)[C@H](CCC(=O)O)n3cc([C@@H](N)CCCCN)nn3)CC2)n1`, for which the “inhibition” value is 0.72% (inactive).
Still for that read-out and setting: under `O=[S@]1Oc2ccccc2-c2ccccc21` stands -2.21% (inactive).
Regarding `COc1ccccc1CNCC(=O)N1CC(=O)Nc2ccccc21`, the “inhibition” value is -1.72% (inactive).
Consider `CCc1ccc(NC(=O)CNCc2ccc(OC)c(OC)c2)cc1`, for which the “inhibition” value was 17.8% (inactive).
Turning to `C[N+](C)(C)CCC(=O)N1C/C(=C/c2ccccc2)C(=O)/C(=C\c2ccccc2)C1`, the “inhibition” value was -3.71% (inactive).
`COc1cc(/C=N/NC(=O)c2cccc([N+](=O)[O-])c2)ccc1O`: the IC50 was 35.9 µM (active).
Regarding `CN(C)CCCN1c2ccc(O)cc2Sc2ccc(Cl)cc21`, the IC50 is 13.1 µM (active).
Regarding `O=C1/C(=C\c2ccc(O)cc2)SC(=S)N1/N=C/c1ccc(O)cc1`, the half-maximal inhibitory concentration (IC50) is 72.7 µM (active).
On to `CCOc1cc(/C=N/NC(=O)c2c(-c3ccccc3)noc2C)ccc1O`, for which the IC50 was 60.4 µM (active).
With `CS(=O)(=O)c1ccc2c(c1)sc1nc(=O)c(/C=C3/C=CC(=O)C(O)=C3)c(N)n12`, the IC50 was 60.1 µM (active).
Take `CC1(C)CC(=O)C=C(Nc2ccc(O)cc2)C1`: the IC50 was 25.9 µM (active).
On to `COc1cc(/C=N/N(C)c2ccccc2)cc(Cl)c1O`, for which the concentration for half-maximal inhibition (IC50) is 37.7 µM (active).
`O=C1NN(c2ccc(Br)cc2)C(=O)/C1=C\c1ccc(O)cc1O`: the “inhibition” value is 29.1% (inactive).
As to `N/C(=N\N=C\c1ccc(O)cc1)c1nonc1N`, the IC50 is 31.1 µM (active).
As for `Nc1ccc(OCCc2ccccc2)cc1`, the IC50 was 37.5 µM (active).
Turning to `O=[N+]([O-])c1cccc(CN2CCN(Cc3ccco3)CC2)c1`, the “inhibition” value was 20.7% (inactive).
`Nc1cc(C(F)(F)F)ccc1N1CCOCC1`: the half-maximal inhibitory concentration (IC50) was 30.2 µM (active).
For the molecule `CCCN1C(=O)/C(=C/c2cc(C)n(C)c2C)SC1=Nc1ccc(OCC)cc1`, the “inhibition” value is -18.7% (inactive).
As for `O=C(c1ccccc1)N1CCN(C2CCCCC2)CC1`, the “inhibition” value is 14.7% (inactive).
On the same count and under the same terms, under `CC(CCN1CCN(CCO)CC1)c1ccccc1` (centres undefined) stands 3.17% (inactive).
As for `Cc1c(N=C2NC(=O)/C(=C/c3ccc(O)cc3)S2)c(=O)n(-c2ccccc2)n1C`, the IC50 was 72 µM (active).
With `O=C1CSC(=Nc2ccc(O)cc2)N1c1ccc(O)cc1`, the IC50 is 56.7 µM (active).
Still for that read-out and setting: the figure for `Clc1cccc(N/N=C/c2ccc(N3CCOCC3)s2)c1` is 59.7 µM (active).
In the case of `COc1ccc(NC2CCCN(C(=O)C3(C)CCCCC3)C2)cc1` (centres undefined), the IC50 was 67.2 µM (active).
Turning to `COc1cc(/C=C/C(=O)OCC(=O)NC(=O)NC(C)C)ccc1O`, the IC50 was 42.8 µM (active).
With `C=CCSC1=N/C(=C\C=C\c2ccco2)C(=O)S1`, the “inhibition” value is -7.09% (inactive).
With `Cc1ccc(OC(=S)Nc2ccc(O)cc2)cc1`, the IC50 was 34.5 µM (active).
For the molecule `Cc1ccc2c(c1)[nH]c1c(N3CCN(Cc4ccccc4)CC3)ncnc12`, the IC50 was 45.1 µM (active).
On to `O=C(c1ccc(F)cc1)N1CCN(C2CCCCC2)CC1`, for which the “inhibition” value was 19.5% (inactive).
For the molecule `CC1(C)CC(=O)C(C(C2=C(O)CC(C)(C)CC2=O)c2ccc(Br)s2)C(=O)C1` (centres undefined), the “inhibition” value was 1.01% (inactive).
Still for that read-out and setting: the figure for `COc1ccc(O)c(C(c2c(C)[nH][nH]c2=O)c2c(C)[nH][nH]c2=O)c1` is -23.8% (inactive); for `CCc1ccc2nc3sc(C(=O)O)cc3cc2c1` it is 22.5% (inactive).
For the molecule `O=C(CN1CCN(Cc2ccccc2)CC1)Nc1ccc(F)c(F)c1`, the “inhibition” value is 24.2% (inactive).
Take `CN(C)c1ccc(N=Cc2nc(-c3ccccc3)oc2OC(=O)c2ccccc2)cc1`: the “inhibition” value is 12% (inactive).
Still for that read-out and setting: under `CCS(=O)(=O)C1=NN2C(=N)/C(=C\c3ccc(SCc4ccco4)o3)C(=O)N=C2S1` stands 8.36% (inactive).

As usually defined, the IC50 is the concentration needed to halve the response being measured. For orientation: inhibition means the drop in the measured response relative to a control, in per cent.
